Source: the supplement of paper PMC7595190

Tested on: MV4-11
Experiment: CellTox Green cytotoxicity fluorescence relative to DMSO vehicle (fold of vehicle RFU); higher = more cell death (loss of membrane integrity), active = 2 or more
Protocol: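 Paediatric AML cell lines (MV4-11, CMK, Kasumi-1; 4x10^4 cells/well, 96-well) treated with single compounds from the Selleckchem apoptosis library at 0.01, 0.1 and 1 µM. Cytotoxicity was read with CellTox Green (RFU, Ex 485/Em 520) at 24, 48 and 72 h and normalised to the 0.1% DMSO vehicle. Normalised RFU >= 2 was taken as a successful, cell-killing treatment.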

Measured: CellTox Green cytotoxicity fluorescence

O=C(O)C(=O)c1cn(Cc2ccccc2)c2ccc(-c3ccc(OC(F)(F)F)cc3)cc12 [Tiplaxtinin]
inactive: 0.01 µM, 24 h 1.02 | 0.01 µM, 48 h 1.02 | 0.01 µM, 72 h 1.04 | 0.1 µM, 24 h 1.01 | 0.1 µM, 48 h 1.02 | 0.1 µM, 72 h 1.03 | 1 µM, 24 h 0.997 | 1 µM, 48 h 1.01 | 1 µM, 72 h 1
